Screening results (PubChem)
The entries come from a sample that favours hits as a whole.
ST2 inh – inhibitors of human ST2 (IL1RL1) binding to IL-33; inhibition, % for hits at 17 µM; Q01638; AlphaLISA ST2-Fc/biotin-IL-33 interaction, 1 h; actives 2.3% (n = 78,000); AID 1259354; in the data active = inhibition above about 30%
Target sequence (Q01638 whole entry, looked up): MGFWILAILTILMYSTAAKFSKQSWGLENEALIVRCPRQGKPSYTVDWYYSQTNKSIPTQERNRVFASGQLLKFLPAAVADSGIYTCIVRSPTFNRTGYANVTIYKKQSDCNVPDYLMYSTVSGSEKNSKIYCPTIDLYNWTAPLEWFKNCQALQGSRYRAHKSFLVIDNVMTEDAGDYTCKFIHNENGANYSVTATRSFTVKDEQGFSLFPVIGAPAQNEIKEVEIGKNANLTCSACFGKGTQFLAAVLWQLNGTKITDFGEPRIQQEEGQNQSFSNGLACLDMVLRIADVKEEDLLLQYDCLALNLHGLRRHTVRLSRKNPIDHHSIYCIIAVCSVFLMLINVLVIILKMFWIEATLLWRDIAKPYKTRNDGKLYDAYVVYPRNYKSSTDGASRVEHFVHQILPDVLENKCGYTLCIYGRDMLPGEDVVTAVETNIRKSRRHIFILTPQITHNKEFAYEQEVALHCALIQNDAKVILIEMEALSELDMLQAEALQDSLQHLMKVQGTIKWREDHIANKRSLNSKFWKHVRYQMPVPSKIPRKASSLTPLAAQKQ
Hits are given with their value; i = inactive.

SMILES	ST2 inh
O=[N+]([O-])c1ccc(N2CCN(Cc3ccc(Br)cc3)CC2)cc1	i
COc1ccc(N2CCN(Cc3cccc(Cl)c3Cl)CC2)cc1	32%
COc1ccc2c(c1)c(CCN)c(C)n2Cc1ccccc1	38.0%
CC[C@H]1CN2CC[C@H]1C[C@@H]2CNC(=S)NCCOC	i
C=C[C@H]1CN2CC[C@H]1C[C@@H]2CNC(=S)Nc1cccc2ccccc12	i
CCN(CCNc1ccc([N+](=O)[O-])c2cccnc12)S(=O)(=O)c1ccccc1	i
C=C[C@H]1CN2CC[C@H]1C[C@@H]2CNC(=S)Nc1cc(C)cc(C)c1	i
Cc1nc2sccn2c1C(=O)N1C[C@@H]2C[C@H](C1)c1cccc(=O)n1C2	i
FC(F)(F)CCc1ccnc(N2CCOC3(CNCCOC3)C2)n1 (stereo not given)	i
CCN1CCN(Cc2cc(Br)ccc2OC)CC1	i
O=C1NC(=O)C(=Cc2cn(CCOc3ccc4c(c3)OCO4)c3ccccc23)C(=O)N1	35%
COc1ccc(S(=O)(=O)NC[C@H]2C[C@@H]3CCN2C[C@@H]3CN2CCc3ccccc3C2)cc1	i
O=[N+]([O-])c1ccccc1CN1CC=C(c2ccc(F)cc2)CC1	30%
CCN1C(=O)NC(=O)/C(=C\c2cn(CC(=O)N3CCCC3)c3ccccc23)C1=O	i
CN(C)c1ccc(N2CCNCC2)c([N+](=O)[O-])c1	i
Cc1cccc(-n2c(-c3cccnc3)nc3ccccc3c2=O)c1	46%
COc1ccc(CCNC2CCC(C)C2)cc1 (stereo not given)	50.0%
CC(C)=CC(=O)N1CCN(C)C2(CCN(C)CC2)C1	i
CN1CCN(Cc2ccccc2[N+](=O)[O-])CC1	i
O=[N+]([O-])c1ccc(N2CCN(Cc3cccc(Br)c3)CC2)cc1	32.0%
COc1ccc(-c2ccc3n(c2=O)C[C@H]2C[C@@H]3CN(C(=O)c3ccc(C#N)cc3)C2)cc1	i
COc1cccc(CN2CCN(c3ccc(F)cc3)CC2)c1	i
CCN1CCN(Cc2cccc(Br)c2)CC1	i
CCN(CC)C[C@H]1CN2CC[C@H]1C[C@@H]2CNC(=S)Nc1ccc(N(C)C)cc1	i
CCOC(=O)c1c(C)n(C(C)C)c2ccc(OC)cc12	i
SMILES	ST2 inh
OC1CCNC2CCCCC12 (stereo not given)	i
O=[N+]([O-])c1cc(F)c(N2CCCCC2)cc1Br	42.0%
Cc1c(C(c2ccccc2Cl)c2c(O)c3ccccc3oc2=O)c(=O)n(-c2ccccc2)n1C (stereo not given)	i
CN1CCN(Nc2ccc([N+](=O)[O-])cn2)CC1	i
CCOc1ccc(CN2CCN(c3ccccc3OC)CC2)cc1	i
Oc1cccc(CN2CCN(c3ccc(F)cc3)CC2)c1	i
O=[N+]([O-])c1ccc(CN2CCN(Cc3ccccc3)CC2)cc1	i
CN1CCN(C(=O)Cc2c(C(=O)O)[nH]c3ccccc23)CC1	i
COc1ccc(Br)cc1CN1CCN(c2ccccc2C)CC1	i
COc1cc2c(cc1O)C1(C)CCC(O)C(C)(C)C1CC2=O (stereo not given)	37.0%
O=C(NC[C@H]1C[C@@H]2CCN1C[C@@H]2CN1CCSCC1)c1ccc2c(c1)OCO2	i
Cc1cccc(=O)n1CCC(=O)N1CCCN2CCC[C@H]2C1	i
CN(C)CC(=O)Nc1ccc2n(c1=O)C[C@@H]1CNC[C@H]2C1	i
Cc1ccccc1N1CCN(Cc2ccccc2)CC1	i
CN1CCN(c2ccc([N+](=O)[O-])c(Sc3nccn3C)c2)CC1	i
NS(=O)(=O)c1ccc(NC(=O)c2cccn(Cc3ccc(Br)cc3)c2=O)cc1	i
Cn1nc(-c2ccc(F)cc2)cc1[C@H]1CN2CC[C@H]1C[C@@H]2CN	i
C=C[C@H]1CN2CC[C@H]1C[C@@H]2CNC(=S)NC1CCCCC1	i
CN=C(C)c1c(O)n(C)c(=O)n(C)c1=O	i
O=[N+]([O-])c1cccc(CN2CC=C(c3ccc(F)cc3)CC2)c1	35%
COc1cccc(N2CCN(Cc3ccccc3OC)CC2)c1	i
Cc1cccc(-n2c(/C=C3\C(=O)Nc4ccccc43)nc3ccccc3c2=O)c1	i
COc1ccc(N2CCN(Cc3cccc([N+](=O)[O-])c3)CC2)cc1	i
Cn1nc(-c2ccco2)cc1[C@H]1CN2CC[C@H]1C[C@@H]2CNC(=O)CCCC(=O)O	i
CCN1CCN(Cc2ccc(Cl)cc2)CC1	i
SMILES	ST2 inh
O=C(c1cnccn1)N1C[C@@H](c2cc(F)cc(F)c2)[C@@H]2[C@H]1C1CCN2CC1	i
CCOc1ccc(CN2CCN(c3ccc(OC)cc3)CC2)cc1	34%
O=C(Nc1cccc(F)c1)Nc1ccc2n(c1=O)C[C@H]1C[C@@H]2CN(C2CCOCC2)C1	i
Cc1ccccc1-n1c(/C=C2\C(=O)N(C)c3ccccc32)nc2ccccc2c1=O	49%
COc1ccccc1CNC(=O)[C@H]1CN2CCC1C[C@@H]2Cn1cc(-c2ccc(-c3ccccc3)cc2)nn1 (stereo not given in full)	i
Cc1cccc(N2CCN(Cc3ccc(N(C)C)cc3)CC2)c1C	54.0%
CCC(CC)c1cc([C@H]2CN3CC[C@H]2C[C@@H]3CN(CC2CC2)CC2CC2)nc(-c2ccncc2)n1	i
COc1ccc(N2CCN(Cc3ccc(Cl)c(Cl)c3)CC2)cc1	35%
COc1ccc(-c2cc([C@H]3CN4CC[C@H]3C[C@@H]4CNC(=S)Nc3ccc(Cl)cc3)n(C)n2)cc1OC	i
CCOC(=O)Cc1csc(NC(=O)c2cccn(Cc3ccccc3F)c2=O)n1	i
COc1ccc(-c2cc([C@H]3CN4CC[C@H]3C[C@@H]4CNC(=S)Nc3cccc(C#N)c3)n(C)n2)cc1	i
Cc1cccc(N2CCN(Cc3ccc([N+](=O)[O-])cc3)CC2)c1C	47.0%
CC1CN(c2ccccc2[N+](=O)[O-])CC(C)N1 (stereo not given)	i
COc1ccc(C(c2c(O)c3ccccc3oc2=O)c2c(C)n(C)n(-c3ccccc3)c2=O)cc1 (stereo not given)	i
CCOc1ccc(CN2CCC3(CC2)C(=O)N(C)c2ccccc23)cc1CO	i
Clc1cccc(N2CCN(Cc3ccccc3Cl)CC2)c1	i
Cc1ccccc1-n1c(Cc2ccccc2)nc2ccccc2c1=O	i
Cc1ccc(S(=O)(=O)NC[C@H]2C[C@@H]3CCN2C[C@@H]3CN2CCN(c3ccccc3)CC2)cc1	33.0%
COc1ccc2c(CCN)c[nH]c2c1	i
COc1ccc(CN2CCN(c3ccccc3)CC2)cc1O	i
CCN(CC)C[C@H]1CN2CC[C@H]1C[C@@H]2CNC(=O)COC	i
O=C(C1CCCCC1)N1C[C@@H]2C[C@H](C1)c1c(-c3ccc4ccccc4c3)ccc(=O)n1C2	i
O=C(c1ccc(=O)[nH]c1)N1[C@H]2CCNC[C@@H]1CC2	i
Nc1c(C(=O)Nc2ccccc2)sc2nc3c(cc12)N1CCC3CC1	i
O=C1CN=C(c2ccccc2Cl)c2cc(Cl)ccc2N1	i
COc1cc(CN2CCN(c3ccc(F)cc3)CC2)ccc1O	i
O=S(=O)(NC[C@H]1C[C@@H]2CCN1C[C@@H]2CN1CCN(c2ccc(F)cc2)CC1)c1ccccc1	i
CN(Cc1ccccc1)Cc1cn(C[C@H]2CC3CCN2C[C@@H]3C(=O)NCc2ccc3c(c2)OCO3)nn1 (stereo not given in full)	i
CCOc1cc(CN2CCN(CC)CC2)ccc1O	i
